PubChem BioAssay (Tox21)
Inconclusive results are not listed. Calls of active or inactive are those of the source. Unless noted, calls follow the shape of the dose curve; as a rule, active = well fitted curve in the direction sought with a large enough effect in the repeat runs; inconclusive = weak or mixed curves; inactive = no such curve, though single readings can be large; an effect the other way counts as inactive or inconclusive.

Experiments:
[1] = qHTS assay to identify small molecule antagonists of the glucocorticoid receptor (GR) signaling pathway - cell viability counter screen (AID 720693); details: GR-bla HeLa viability, CellTiter-Glo luminescence, 18 h, with 5 nM dexamethasone present; series mostly up to 58.5 µM; also: nearly all actives have a fitted effect of over 55% in size
[2] = qHTS assay for identifying genotoxic compounds that show differential cytotoxicity against isogenic chicken DT40 cell lines with known DNA damage response pathways - Rad54/Ku70 mutant cell line (AID 743015); details: DT40 Rad54/Ku70 mutant viability, CellTiter-Glo, 40 h; series mostly up to 66.8 µM; also: nearly all actives have a fitted effect of over 60% in size
[3] = qHTS assay to identify small molecule antagonists of the androgen receptor (AR) signaling pathway - cell viability counter screen (AID 743033; also: nearly all actives have a fitted effect of over 45% in size); details: AR-bla HEK293 viability, CellTiter-Glo luminescence, 16 h; series mostly up to 58.5 µM
[4] = qHTS assay to identify small molecule antagonists of the androgen receptor (AR) signaling pathway using the MDA cell line - cell viability counter screen (AID 743041; also: nearly all actives have a fitted effect of over 45% in size); details: MDA-kb2 viability, CellTiter-Fluor, 16 h, cells co-treated with R1881 androgen agonist; series mostly up to 70.3 µM
Method in brief: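 Cytotoxicity counter screen: MDA-kb2 AR-luc cells, compound + R1881, 16 h, 37C, 0% CO2; CellTiter-Fluor added at 15.5 h, fluorescence read after 30 min.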

[5] = qHTS assay to identify small molecule antagonists of the thyroid receptor (TR) signaling pathway - cell viability counter screen (AID 743064); details: GH3.TRE-Luc viability, CellTiter-Fluor, 24 h; series mostly up to 70.3 µM; also: nearly all actives have a fitted effect of over 50% in size
Method in brief: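 Viability of T3-stimulated (1 nM final) GH3.TRE-Luc cells is measured by CellTiter-Fluor fluorescence after 23.5 h compound exposure at 37 °C plus 30 min reagent incubation.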

[6] = qHTS assay to identify small molecule antagonists of the thyroid receptor (TR) signaling pathway (AID 743065); details: GH3.TRE-Luc, T3-stimulated luciferase inhibition, 23.5 h; series mostly up to 70.3 µM; also: nearly all actives have a fitted effect of over 55% in size
Method in brief: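 GH3.TRE-Luc rat pituitary cells (two TREs driving luciferase) were dosed with compound, then stimulated with 1 nM T3 (final) for 23.5 h at 37 C. ONE-Glo luminescence was the read-out, with CellTiter-Fluor fluorescence as the cytotoxicity counter-screen.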

[7] = tested on: thyroid hormone receptor (rat, GH3 cells); assay: qHTS assay to identify small molecule agonists of the thyroid receptor (TR) signaling pathway (AID 743066; calls by dose curve); details: GH3.TRE-Luc cells, TR agonist luciferase, 24 h; series mostly up to 83.9 µM
[8] = molecular target: Estrogen receptor (Homo sapiens) (UniProt P03372); assay: qHTS assay to identify small molecule antagonists of the estrogen receptor alpha (ER-alpha) signaling pathway (AID 743069; active = well fitted curve in the direction sought with a large enough effect in the signal ratio in the repeat runs, not every such curve was filed as active; the % refers to the signal ratio); details: HEK293 ER-alpha-UAS-bla, beta-lactamase ratio, antagonist mode; series mostly up to 69.4 µM
Chain of Estrogen receptor (Homo sapiens) (P03372 whole entry, looked up): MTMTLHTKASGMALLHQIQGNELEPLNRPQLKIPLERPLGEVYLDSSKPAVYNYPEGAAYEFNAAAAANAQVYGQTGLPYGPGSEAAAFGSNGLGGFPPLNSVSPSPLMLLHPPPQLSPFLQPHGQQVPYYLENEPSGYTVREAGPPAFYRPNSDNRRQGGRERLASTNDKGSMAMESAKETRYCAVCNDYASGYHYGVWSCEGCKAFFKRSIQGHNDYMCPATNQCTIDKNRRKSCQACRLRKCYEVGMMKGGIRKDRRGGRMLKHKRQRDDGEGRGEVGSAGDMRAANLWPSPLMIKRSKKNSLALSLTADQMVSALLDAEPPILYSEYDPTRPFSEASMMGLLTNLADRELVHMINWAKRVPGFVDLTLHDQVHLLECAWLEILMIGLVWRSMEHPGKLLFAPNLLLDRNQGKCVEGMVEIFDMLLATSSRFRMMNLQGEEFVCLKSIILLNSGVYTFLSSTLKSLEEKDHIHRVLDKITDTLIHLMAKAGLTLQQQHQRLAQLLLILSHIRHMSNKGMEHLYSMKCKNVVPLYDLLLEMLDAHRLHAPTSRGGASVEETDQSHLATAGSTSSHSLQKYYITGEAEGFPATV
Method in brief: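 Beta-lactamase FRET fluorescence is read after 2 hr at room temperature with LiveBLAzer B/G substrate. Before that, ER-alpha-bla HEK293 cells sit 4 hr after plating, then receive compound plus 17beta-estradiol and incubate 18 hr at 37C.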

[9] = molecular target: Estrogen receptor (Homo sapiens) (UniProt P03372); assay: qHTS assay to identify small molecule agonists of the estrogen receptor alpha (ER-alpha) signaling pathway (AID 743075; calls by dose curve;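 also: HEK293 GripTite cells with ER-alpha and UAS-driven beta-lactamase reporter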); details: HEK293 ER-alpha-UAS-bla, beta-lactamase FRET ratio, 18 h; series mostly up to 70.1 µM
[10] = molecular target: Estrogen receptor (Homo sapiens) (UniProt P03372); assay: qHTS assay to identify small molecule agonists of the estrogen receptor alpha (ER-alpha) signaling pathway using the BG1 cell line (AID 743079); details: BG1Luc4E2 cells, ERE-luciferase agonist, 22 h; series mostly up to 70.3 µM; also: nearly all actives have a fitted effect of over 20% in size
[11] = qHTS assay to identify small molecule antagonists of the estrogen receptor alpha (ER-alpha) signaling pathway using the BG1 cell line (AID 743080; calls by dose curve;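 also: BG1 cells stimulated with 17beta-estradiol alongside compound; nearly all actives have a fitted effect of over 25% in size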); details: BG1Luc4E2 ERE-luciferase antagonist mode, luminescence; series mostly up to 70.3 µM
Method in brief: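 Quantitative HTS on the Tox21 10K library: BG1 cells with endogenous ER-alpha and ERE-luciferase reporter, 17beta-estradiol stimulation, 21.5 h compound exposure, luminescence endpoint with parallel fluorescence cytotoxicity counter-read.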

[12] = qHTS assay to identify small molecule antagonists of the estrogen receptor alpha (ER-alpha) signaling pathway using the BG1 cell line - cell viability counter screen (AID 743081); details: BG1Luc4E2 viability, CellTiter-Fluor, 22 h; series mostly up to 70.3 µM;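 also: compound given together with 17beta-estradiol as the ER stimulus; nearly all actives have a fitted effect of over 45% in size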
[13] = molecular target: Aromatase (Homo sapiens) (UniProt P11511); assay: qHTS assay to identify aromatase inhibitors (AID 743083); details: MCF-7 aro ERE, testosterone-driven ERE luciferase, 24 h; series mostly up to 70.3 µM; also: nearly all actives have a fitted effect of over 55% in size
Chain of Aromatase (Homo sapiens) (P11511 whole entry, looked up): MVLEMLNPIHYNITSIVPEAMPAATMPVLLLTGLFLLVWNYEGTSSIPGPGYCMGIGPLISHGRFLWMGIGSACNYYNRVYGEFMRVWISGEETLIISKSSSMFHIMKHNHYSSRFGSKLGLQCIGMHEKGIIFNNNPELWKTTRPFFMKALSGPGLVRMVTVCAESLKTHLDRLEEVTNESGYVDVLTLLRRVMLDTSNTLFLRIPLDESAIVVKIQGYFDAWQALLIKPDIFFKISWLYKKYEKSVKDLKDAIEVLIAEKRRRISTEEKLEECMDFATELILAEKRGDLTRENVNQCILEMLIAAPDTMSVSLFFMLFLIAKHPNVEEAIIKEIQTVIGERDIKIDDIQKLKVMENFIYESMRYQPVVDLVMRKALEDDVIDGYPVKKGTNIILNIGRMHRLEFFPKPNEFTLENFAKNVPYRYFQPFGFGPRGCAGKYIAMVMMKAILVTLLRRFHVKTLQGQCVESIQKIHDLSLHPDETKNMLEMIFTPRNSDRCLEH

[14] = molecular target: Androgen receptor (Homo sapiens) (UniProt P10275); assay: qHTS assay to identify small molecule agonists of the androgen receptor (AR) signaling pathway using the MDA cell line (AID 743040; also: nearly all actives have a fitted effect of over 20% in size); details: MDA-kb2 AR-luc cells, MMTV luciferase, 16 h; series mostly up to 70.3 µM
Chain of Androgen receptor (Homo sapiens) (P10275 whole entry, looked up): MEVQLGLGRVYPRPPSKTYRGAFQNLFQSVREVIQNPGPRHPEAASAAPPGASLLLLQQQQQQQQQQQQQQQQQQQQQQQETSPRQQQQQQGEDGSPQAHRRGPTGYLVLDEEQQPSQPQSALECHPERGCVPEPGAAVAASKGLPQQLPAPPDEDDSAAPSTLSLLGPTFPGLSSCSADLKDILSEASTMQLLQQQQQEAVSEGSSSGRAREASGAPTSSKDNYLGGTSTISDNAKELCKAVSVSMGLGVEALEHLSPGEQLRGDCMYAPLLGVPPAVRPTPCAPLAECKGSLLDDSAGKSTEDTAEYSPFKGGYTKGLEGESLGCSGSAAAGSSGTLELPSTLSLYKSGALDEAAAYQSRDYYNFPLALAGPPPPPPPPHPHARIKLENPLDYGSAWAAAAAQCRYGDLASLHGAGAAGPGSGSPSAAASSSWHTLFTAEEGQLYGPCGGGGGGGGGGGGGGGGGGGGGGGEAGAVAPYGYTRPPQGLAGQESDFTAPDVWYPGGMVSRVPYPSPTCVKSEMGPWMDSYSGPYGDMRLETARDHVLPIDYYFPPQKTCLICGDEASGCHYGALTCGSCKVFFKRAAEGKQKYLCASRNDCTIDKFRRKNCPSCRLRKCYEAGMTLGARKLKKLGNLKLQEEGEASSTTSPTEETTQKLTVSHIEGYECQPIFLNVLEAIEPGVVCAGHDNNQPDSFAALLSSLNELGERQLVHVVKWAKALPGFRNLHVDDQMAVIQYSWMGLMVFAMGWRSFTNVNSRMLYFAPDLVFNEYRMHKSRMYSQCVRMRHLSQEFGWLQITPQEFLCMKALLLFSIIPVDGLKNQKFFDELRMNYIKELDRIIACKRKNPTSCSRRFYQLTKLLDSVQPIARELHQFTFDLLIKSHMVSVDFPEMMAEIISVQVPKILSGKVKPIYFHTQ
Method in brief: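 Luciferase read-out, ONE-Glo, 30 min RT. Cells: MDA-kb2 AR-luc, MMTV promoter with AR and GR response elements. Compound exposure 16 h, 37C, 0% CO2, after 5 h pre-incubation. qHTS agonist mode.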

[15] = qHTS assay to identify small molecule antagonists of the estrogen receptor alpha (ER-alpha) signaling pathway - cell viability counter screen (AID 743074; calls by dose curve;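 also: HEK293 cells carrying ER-alpha-UAS-bla reporter stimulated with 17beta-estradiol; nearly all actives have a fitted effect of over 45% in size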); details: ERalpha-bla HEK293 viability, CellTiter-Glo luminescence, 18 h; series mostly up to 69.4 µM
[16] = qHTS assay for identifying genotoxic compounds that show differential cytotoxicity against isogenic chicken DT40 cell lines with known DNA damage response pathways - Rev3 mutant cell line (AID 743014); details: chicken DT40 Rev3-/- viability, CellTiter-Glo, 40 h; series mostly up to 68.4 µM; also: nearly all actives have a fitted effect of over 55% in size; also: potency is read from the fitted curve at half-maximal effect
[17] = molecular target: Androgen receptor (Homo sapiens) (UniProt P10275); assay: qHTS assay to identify small molecule antagonists of the androgen receptor (AR) signaling pathway (AID 743035; active = well fitted inhibition curve with a large enough effect in the signal ratio in the repeat runs, not every such curve was filed as active; the % refers to the signal ratio); details: HEK293 AR-UAS-bla, R1881-stimulated, beta-lactamase FRET, 16 h; series mostly up to 58.5 µM
Method in brief: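 Reporter HEK293 cells were exposed to compounds and R1881 overnight (16 h, 37C); beta-lactamase activity was then quantified by FRET fluorescence.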

[18] = molecular target: Androgen receptor (Homo sapiens) (UniProt P10275); assay: qHTS assay to identify small molecule agonists of the androgen receptor (AR) signaling pathway (AID 743036; active = well fitted activation curve with a large enough effect in the signal ratio in the repeat runs, with a control signal flat, not every such curve was filed as active; the % refers to the signal ratio); details: HEK293 AR-UAS-bla GripTite, beta-lactamase FRET ratio, 16 h; series mostly up to 62.4 µM
Method in brief: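 Screening used 2,000 AR-bla HEK293 cells per well, treated 16 h at 37C with test compounds in DMSO alongside positive and DMSO-only controls; beta-lactamase activity was then read by LiveBLAzer B/G FRET fluorescence after 2 h at room temperature.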

[19] = molecular target: Androgen receptor (Homo sapiens) (UniProt P10275); assay: qHTS assay to identify small molecule antagonists of the androgen receptor (AR) signaling pathway using the MDA cell line (AID 743042; also: nearly all actives have a fitted effect of over 55% in size); details: MDA-kb2 AR-luc, MMTV luciferase, R1881 antagonist, 16 h; series mostly up to 70.3 µM
Method in brief: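 MDA-kb2 breast carcinoma cells carrying MMTV-luciferase (AR/GR responsive) were co-treated with compounds and the agonist R1881 for 16 h at 37C. Inhibition read as ONE-Glo luminescence; CellTiter-Fluor fluorescence measured in parallel for cytotoxicity.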

[20] = qHTS assay for identifying genotoxic compounds that show differential cytotoxicity against isogenic chicken DT40 cell lines with known DNA damage response pathways - wild type cell line (AID 743012); details: DT40 wild type chicken cells viability, CellTiter-Glo, 40 h; series mostly up to 68.4 µM; also: nearly all actives have a fitted effect of over 60% in size
Method in brief: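 Viability of DNA repair-proficient chicken DT40 cells was assessed by CellTiter-Glo luminescence following 40 h compound exposure at 37 C/5% CO2.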

Measured: Potency

C[C@H]1C[C@H]2[C@@H]3CCC4=CC(=O)C=C[C@]4(C)[C@H]3C(=O)C[C@]2(C)[C@@]1(O)C(=O)CO
not listed: [14] | [15] | [16] | [17] | [18] | [19] | [20]
inactive: all other assays above

C[N+](C)(CCOc1ccccc1)Cc1cccs1
inactive: [1] | [2] | [3] | [14] | [4] | [5] | [6] | [7] | [15] | [12] | [13]

CCC(C)(CN(C)C)OC(=O)c1ccccc1 (stereo not drawn)
inactive: [1] | [3] | [4] | [5] | [6] | [7] | [15] | [12] | [13]

CC1=NN(c2cccc(S(=O)(=O)O)c2)C(=O)C1
not listed: [1] | [11] | [20]
inactive: all other assays above

CCCCCCCCCCCCCCC(=O)O
inactive: [1] | [3] | [4] | [5] | [6] | [7] | [8] | [15] | [11] | [12] | [13]

c1ccc2sc(SN3CCOCC3)nc2c1
inactive: [1] | [16] | [3] | [4] | [5] | [6] | [7] | [15] | [12] | [13]

CCC(=O)OCc1ccccc1
inactive: [16] | [2] | [3] | [4] | [5] | [6] | [7] | [15] | [12] | [13]

O=C(O)Cc1csc(-c2ccc(Cl)cc2)n1
not listed: [2] | [3] | [18] | [20]
inactive: all other assays above

COc1cc2c(cc1OC)-c1cc3ccc(OC)c(OC)c3c[n+]1CC2
inactive: [1] | [3] | [5] | [15] | [12] | [13]
active: [16] 49 µM

Cc1ncc([C@@H](CCCCCCc2ccc3c(n2)NCCC3)CC(=O)O)cn1
not listed: [8] | [11] | [14] | [16] | [17] | [18] | [19] | [20]
inactive: all other assays above

NC(N)=NCCN1CCCCCCC1
inactive: [1] | [3] | [4] | [5] | [6] | [7] | [15] | [11] | [12] | [13]

CC(C)CC(C)(N)C#N (stereo not drawn)
inactive: [20] | [16] | [3] | [4] | [5] | [6] | [7] | [15] | [12] | [13]

CC(C)=CCC/C(C)=C/C#N
not listed: [2] | [14] | [16] | [17] | [18] | [19] | [20]
inactive: all other assays above

Cc1c(N)c(=O)n(-c2ccccc2)n1C
inactive: [1] | [16] | [3] | [4] | [5] | [6] | [7] | [15] | [13]
